From publication PMC7862700, “An all-to-all approach to the identification of sequence-specific readers for epigenetic DNA modifications on cytosine” come the findings set out here.

Test in all cases: DAPPL (digital affinity profiling via proximity ligation, sequencing); 10 mM Tris-HCl pH 7.5, 50 mM NaCl, 1 mM DTT, 4% glycerol, room temperature, 30 min; GST-TFs on glutathione beads, 16-mer random dsDNA library, 0.1% formaldehyde crosslink after washing; high values mean tight binding
What all share (conditions): protein: recombinant; tags: N-terminal GST; dsDNA, one strand shown

One assay addresses ELF4 (Homo sapiens, UniProt Q99607 1-663). Put shortly: (§1)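 Binding signal is given per hexamer as its read frequency for a factor divided by its frequency in the tag-only sample. GST-fused human transcription factors were expressed in yeast, captured on glutathione beads, barcoded with DNA and pooled with that sample, then incubated with 200 nmole of a 16-mer random double-stranded DNA library in Tris/NaCl/DTT/glycerol buffer for 30 min at room temperature. The pools were then washed, crosslinked, proximity-ligated, amplified by PCR and sequenced on an Illumina NextSeq500.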

The target of another assay is T1, ETV2 (Homo sapiens, UniProt O00321 1-342).
T1 sequence: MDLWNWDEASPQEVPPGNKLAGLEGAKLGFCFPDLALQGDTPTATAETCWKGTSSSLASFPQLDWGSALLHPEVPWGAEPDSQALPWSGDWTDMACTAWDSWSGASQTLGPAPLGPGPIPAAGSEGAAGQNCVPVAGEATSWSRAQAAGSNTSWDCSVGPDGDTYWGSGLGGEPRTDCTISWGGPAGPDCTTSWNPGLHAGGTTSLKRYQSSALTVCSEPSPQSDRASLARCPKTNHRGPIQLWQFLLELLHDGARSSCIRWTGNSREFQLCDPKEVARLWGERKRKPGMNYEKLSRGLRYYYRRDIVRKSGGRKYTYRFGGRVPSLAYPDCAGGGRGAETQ
The gist of the method:
as §1

Another assay deals with T2, ELF3 (Homo sapiens, UniProt P78545 1-371).
T2 sequence: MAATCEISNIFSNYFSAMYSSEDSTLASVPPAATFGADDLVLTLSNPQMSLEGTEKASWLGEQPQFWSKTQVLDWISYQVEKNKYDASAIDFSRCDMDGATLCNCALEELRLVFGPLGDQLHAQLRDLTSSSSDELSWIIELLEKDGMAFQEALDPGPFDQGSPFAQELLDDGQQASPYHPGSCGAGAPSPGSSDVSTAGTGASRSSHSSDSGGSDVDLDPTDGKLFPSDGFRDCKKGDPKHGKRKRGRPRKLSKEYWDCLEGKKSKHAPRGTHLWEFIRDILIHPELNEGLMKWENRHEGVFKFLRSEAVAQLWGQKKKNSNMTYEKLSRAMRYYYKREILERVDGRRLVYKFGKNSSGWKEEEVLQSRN
The gist of the method: as §1

The next assay has as its target T3, ERF (Homo sapiens, UniProt P50548 1-548).
T3 sequence: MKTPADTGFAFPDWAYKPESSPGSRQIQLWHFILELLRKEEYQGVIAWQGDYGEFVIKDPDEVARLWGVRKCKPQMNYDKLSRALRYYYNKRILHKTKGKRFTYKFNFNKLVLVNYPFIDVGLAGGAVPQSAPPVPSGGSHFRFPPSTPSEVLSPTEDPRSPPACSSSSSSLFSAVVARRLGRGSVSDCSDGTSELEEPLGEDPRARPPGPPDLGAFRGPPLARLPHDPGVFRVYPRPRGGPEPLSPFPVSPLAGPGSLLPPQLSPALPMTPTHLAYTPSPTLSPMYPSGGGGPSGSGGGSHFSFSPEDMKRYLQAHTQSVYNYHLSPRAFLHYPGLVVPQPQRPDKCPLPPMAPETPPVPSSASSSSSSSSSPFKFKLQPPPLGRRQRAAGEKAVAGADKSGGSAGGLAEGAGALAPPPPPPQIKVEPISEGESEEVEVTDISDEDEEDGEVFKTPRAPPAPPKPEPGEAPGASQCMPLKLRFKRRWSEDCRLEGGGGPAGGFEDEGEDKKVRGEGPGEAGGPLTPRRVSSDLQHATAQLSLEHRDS
The gist of the method:
as §1

The next assay deals with T4, ETV3L (Homo sapiens, UniProt Q6ZN32 1-361).
T4 sequence: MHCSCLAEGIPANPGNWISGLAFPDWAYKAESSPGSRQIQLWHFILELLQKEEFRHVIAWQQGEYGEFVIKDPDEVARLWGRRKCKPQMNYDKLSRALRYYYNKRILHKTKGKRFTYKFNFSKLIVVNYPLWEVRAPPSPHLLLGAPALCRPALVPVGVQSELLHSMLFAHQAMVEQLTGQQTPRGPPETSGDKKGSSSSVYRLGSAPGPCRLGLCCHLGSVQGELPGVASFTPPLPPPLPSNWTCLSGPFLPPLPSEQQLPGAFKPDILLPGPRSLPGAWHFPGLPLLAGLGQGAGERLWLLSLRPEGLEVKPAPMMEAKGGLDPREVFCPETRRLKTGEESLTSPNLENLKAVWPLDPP
Put shortly:
as §1

A further assay deals with T5, ETS2 (Homo sapiens, UniProt P15036 1-469).
T5 sequence: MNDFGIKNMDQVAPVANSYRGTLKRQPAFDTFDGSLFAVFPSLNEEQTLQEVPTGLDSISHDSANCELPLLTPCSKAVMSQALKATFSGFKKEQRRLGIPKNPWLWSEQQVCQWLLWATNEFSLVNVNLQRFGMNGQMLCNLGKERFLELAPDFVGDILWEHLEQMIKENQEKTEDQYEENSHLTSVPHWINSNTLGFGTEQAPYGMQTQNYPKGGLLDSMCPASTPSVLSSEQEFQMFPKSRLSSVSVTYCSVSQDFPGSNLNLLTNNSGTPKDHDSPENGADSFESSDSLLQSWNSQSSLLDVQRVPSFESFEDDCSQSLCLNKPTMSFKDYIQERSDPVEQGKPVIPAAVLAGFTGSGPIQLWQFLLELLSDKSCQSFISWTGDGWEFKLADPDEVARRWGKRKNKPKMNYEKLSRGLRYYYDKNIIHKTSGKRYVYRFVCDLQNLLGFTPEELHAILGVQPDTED
Put shortly: as §1

The next assay deals with T6, SPDEF (Homo sapiens, UniProt O95238 1-335).
T6 sequence: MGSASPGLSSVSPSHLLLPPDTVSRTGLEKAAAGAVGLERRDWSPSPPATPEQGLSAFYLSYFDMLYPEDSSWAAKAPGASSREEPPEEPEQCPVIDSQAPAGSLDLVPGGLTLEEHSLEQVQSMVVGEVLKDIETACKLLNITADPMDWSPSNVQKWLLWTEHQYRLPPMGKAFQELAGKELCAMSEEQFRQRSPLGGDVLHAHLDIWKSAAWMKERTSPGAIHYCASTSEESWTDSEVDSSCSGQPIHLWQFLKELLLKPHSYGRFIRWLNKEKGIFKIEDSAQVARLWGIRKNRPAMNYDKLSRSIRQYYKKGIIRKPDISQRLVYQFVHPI
The gist of the method:
as §1

Another assay concerns the target T7, ETV7 (Homo sapiens, UniProt Q9Y603 1-341).
T7 sequence: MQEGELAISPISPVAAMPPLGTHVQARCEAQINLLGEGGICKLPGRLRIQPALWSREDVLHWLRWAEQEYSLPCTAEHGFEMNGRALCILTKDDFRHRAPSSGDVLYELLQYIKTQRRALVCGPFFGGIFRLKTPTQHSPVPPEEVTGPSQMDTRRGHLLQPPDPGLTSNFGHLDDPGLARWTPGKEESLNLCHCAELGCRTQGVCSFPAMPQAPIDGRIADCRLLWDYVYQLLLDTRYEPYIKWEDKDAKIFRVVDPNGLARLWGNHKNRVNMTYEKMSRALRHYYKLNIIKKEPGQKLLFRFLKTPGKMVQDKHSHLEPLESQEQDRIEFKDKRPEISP
The gist of the method:
as §1

In the next assay the target is T8, ELF5 (Homo sapiens, UniProt Q9UKW6-2 1-255).
T8 sequence: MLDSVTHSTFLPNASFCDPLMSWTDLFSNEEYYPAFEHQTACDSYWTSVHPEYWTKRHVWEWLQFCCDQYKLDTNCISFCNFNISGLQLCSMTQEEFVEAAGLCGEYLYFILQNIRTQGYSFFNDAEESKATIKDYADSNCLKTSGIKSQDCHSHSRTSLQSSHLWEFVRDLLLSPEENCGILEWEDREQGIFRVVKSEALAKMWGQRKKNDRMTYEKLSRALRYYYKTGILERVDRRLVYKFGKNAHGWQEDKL
The gist of the method: as §1

The next assay addresses ETV6 (Homo sapiens, UniProt P41212 1-452). The gist of the method:
as §1

The target of the next assay is T9, ELK1 (Homo sapiens, UniProt P19419 1-428).
T9 sequence: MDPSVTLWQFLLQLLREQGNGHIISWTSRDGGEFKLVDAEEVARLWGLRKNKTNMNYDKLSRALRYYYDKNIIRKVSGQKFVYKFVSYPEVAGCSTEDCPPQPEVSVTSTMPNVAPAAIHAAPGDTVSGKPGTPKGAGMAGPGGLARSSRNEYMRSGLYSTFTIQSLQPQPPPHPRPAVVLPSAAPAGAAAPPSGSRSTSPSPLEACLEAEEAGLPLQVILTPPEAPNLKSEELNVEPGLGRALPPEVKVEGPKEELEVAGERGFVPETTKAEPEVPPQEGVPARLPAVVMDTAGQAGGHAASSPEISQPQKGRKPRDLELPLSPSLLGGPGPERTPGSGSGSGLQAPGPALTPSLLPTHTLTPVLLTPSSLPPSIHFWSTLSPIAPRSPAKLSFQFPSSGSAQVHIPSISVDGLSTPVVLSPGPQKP
Put shortly: as §1

A further assay deals with T10, GABPA (Homo sapiens, UniProt Q06546 1-454).
T10 sequence: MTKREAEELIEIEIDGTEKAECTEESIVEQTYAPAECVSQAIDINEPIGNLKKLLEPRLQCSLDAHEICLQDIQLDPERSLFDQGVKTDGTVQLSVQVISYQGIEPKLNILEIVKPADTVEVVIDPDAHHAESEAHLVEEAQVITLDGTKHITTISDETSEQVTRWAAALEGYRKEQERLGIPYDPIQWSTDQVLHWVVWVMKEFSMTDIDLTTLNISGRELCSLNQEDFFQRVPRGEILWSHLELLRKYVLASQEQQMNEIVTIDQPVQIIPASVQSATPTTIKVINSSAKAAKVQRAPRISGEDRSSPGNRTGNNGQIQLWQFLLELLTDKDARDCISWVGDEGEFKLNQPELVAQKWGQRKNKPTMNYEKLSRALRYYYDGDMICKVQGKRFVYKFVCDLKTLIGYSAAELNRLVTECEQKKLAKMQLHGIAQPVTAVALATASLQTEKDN
Put shortly: as §1

Another assay concerns the target T11, ERG (Homo sapiens, UniProt P11308 1-479).
T11 sequence: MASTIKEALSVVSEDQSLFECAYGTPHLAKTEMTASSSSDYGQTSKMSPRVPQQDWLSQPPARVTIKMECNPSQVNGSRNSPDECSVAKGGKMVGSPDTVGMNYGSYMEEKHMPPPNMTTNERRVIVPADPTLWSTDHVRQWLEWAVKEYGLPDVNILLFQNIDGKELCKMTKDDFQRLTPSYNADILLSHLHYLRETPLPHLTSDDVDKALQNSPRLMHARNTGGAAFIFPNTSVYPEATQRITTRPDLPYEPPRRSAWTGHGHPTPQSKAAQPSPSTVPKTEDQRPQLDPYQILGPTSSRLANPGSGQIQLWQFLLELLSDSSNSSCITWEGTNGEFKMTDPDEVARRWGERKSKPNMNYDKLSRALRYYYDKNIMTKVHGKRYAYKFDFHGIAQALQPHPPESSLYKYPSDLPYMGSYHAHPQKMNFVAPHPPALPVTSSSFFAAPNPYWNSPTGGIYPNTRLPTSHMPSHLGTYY
Put shortly: as §1

The target in another assay is ELF1 (Homo sapiens, UniProt P32519 1-619). The gist of the method: as §1
Chain of ELF1 (P32519 whole entry): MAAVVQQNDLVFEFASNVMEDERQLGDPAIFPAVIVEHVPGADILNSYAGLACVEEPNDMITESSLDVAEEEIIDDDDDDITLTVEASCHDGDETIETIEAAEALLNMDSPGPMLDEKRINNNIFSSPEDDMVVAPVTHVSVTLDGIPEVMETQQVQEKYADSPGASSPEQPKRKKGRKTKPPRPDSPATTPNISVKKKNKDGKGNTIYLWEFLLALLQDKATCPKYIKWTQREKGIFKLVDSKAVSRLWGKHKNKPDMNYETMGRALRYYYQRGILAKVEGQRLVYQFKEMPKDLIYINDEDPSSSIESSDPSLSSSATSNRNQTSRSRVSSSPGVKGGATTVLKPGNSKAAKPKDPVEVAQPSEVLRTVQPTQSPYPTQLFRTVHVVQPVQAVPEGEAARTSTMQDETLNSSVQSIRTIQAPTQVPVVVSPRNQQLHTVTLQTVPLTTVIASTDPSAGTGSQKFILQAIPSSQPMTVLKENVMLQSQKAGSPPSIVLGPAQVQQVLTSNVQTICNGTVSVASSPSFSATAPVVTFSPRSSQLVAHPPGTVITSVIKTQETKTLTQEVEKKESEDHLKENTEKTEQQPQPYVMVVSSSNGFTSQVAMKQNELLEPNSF
Another assay has as its target SPIB (Homo sapiens, UniProt Q01892 1-262). The gist of the method:
as §1

The target of a further assay is T12, ELK4 (Homo sapiens, UniProt P28324-2 1-405).
T12 sequence: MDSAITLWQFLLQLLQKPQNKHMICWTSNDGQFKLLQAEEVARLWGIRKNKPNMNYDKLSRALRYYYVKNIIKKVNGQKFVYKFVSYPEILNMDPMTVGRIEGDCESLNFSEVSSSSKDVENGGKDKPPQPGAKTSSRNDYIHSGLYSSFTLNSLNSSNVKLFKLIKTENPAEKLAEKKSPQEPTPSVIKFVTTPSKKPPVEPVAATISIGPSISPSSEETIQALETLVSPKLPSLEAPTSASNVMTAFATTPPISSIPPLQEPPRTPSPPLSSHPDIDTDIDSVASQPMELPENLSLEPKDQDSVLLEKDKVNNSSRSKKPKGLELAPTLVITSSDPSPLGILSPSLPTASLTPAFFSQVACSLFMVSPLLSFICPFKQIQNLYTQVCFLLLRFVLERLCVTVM
Put shortly: as §1

The next assay deals with T13, ETV3 (Homo sapiens, UniProt P41162-2 1-143).
T13 sequence: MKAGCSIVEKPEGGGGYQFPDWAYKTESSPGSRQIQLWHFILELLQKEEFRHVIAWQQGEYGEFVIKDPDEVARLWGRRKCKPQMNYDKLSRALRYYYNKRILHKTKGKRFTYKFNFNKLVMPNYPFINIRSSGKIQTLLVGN
The gist of the method: as §1

Chain of ETV6 (P41212 whole entry): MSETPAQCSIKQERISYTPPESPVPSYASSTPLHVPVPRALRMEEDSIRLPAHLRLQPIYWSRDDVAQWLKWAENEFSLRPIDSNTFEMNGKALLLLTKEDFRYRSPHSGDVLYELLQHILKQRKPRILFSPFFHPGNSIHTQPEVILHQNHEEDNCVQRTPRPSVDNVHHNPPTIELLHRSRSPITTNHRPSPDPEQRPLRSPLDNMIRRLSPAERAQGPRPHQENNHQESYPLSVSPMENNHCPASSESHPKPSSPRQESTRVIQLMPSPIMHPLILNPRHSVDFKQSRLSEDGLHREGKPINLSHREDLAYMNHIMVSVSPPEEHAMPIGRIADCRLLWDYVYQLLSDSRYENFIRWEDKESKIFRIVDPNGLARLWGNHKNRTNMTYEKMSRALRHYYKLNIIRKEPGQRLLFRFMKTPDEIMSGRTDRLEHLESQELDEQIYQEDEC
Chain of ELF4 (Q99607 whole entry, the tested form may be a part): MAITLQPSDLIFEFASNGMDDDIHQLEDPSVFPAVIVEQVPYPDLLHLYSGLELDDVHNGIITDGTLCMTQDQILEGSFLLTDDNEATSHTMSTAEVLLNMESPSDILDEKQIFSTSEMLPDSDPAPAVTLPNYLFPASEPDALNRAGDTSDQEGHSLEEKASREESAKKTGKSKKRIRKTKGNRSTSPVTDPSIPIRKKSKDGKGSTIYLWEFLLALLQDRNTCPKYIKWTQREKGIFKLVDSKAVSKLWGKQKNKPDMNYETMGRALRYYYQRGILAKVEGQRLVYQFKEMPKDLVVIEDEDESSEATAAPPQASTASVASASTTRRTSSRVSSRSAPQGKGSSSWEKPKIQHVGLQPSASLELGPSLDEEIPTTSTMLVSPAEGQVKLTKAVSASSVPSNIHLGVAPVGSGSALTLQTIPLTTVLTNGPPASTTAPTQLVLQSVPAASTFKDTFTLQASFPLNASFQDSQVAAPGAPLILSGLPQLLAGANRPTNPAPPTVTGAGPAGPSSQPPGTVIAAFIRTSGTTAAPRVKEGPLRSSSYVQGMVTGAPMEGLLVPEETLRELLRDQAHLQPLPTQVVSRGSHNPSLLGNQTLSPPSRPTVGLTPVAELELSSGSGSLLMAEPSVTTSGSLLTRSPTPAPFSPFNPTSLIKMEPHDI
Chain of SPIB (Q01892 whole entry): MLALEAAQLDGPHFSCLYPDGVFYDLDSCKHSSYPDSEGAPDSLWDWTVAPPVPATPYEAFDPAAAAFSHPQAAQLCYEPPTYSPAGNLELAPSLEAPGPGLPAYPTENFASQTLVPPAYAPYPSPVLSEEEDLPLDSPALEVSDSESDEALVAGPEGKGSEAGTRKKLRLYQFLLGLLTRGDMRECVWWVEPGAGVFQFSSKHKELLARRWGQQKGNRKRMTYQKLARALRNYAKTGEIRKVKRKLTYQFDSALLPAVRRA

Consider GAATGC, for which the binding signal with ELF4 is 1.05 fold enrichment (6-mer frequency, TF over GST control); with ETV2, 1.04 fold enrichment (6-mer frequency, TF over GST control); in the assay with ELF3, 1.06 fold enrichment (6-mer frequency, TF over GST control); with ERF, 1.04 fold enrichment (6-mer frequency, TF over GST control); with ETV3L, 1.01 fold enrichment (6-mer frequency, TF over GST control); in the assay with ETS2 it was 1.05 fold enrichment (6-mer frequency, TF over GST control). Besides, the binding signal was 1.04 fold enrichment (6-mer frequency, TF over GST control) with SPDEF; 1.03 fold enrichment (6-mer frequency, TF over GST control) in the assay with ETV7; 1.07 fold enrichment (6-mer frequency, TF over GST control) with ELF5; 1.01 fold enrichment (6-mer frequency, TF over GST control) with ETV6.

As for CACCTG, the binding signal was 1.06 fold enrichment (6-mer frequency, TF over GST control) with ELK1; 1.01 fold enrichment (6-mer frequency, TF over GST control) with GABPA; 1.06 fold enrichment (6-mer frequency, TF over GST control) in the assay with ERG; 1.09 fold enrichment (6-mer frequency, TF over GST control) in the assay with ELF1; 1.03 fold enrichment (6-mer frequency, TF over GST control) in the assay with SPIB; 1.08 fold enrichment (6-mer frequency, TF over GST control) with ELF4. In addition, the binding signal in the assay with ELK4 is 1.09 fold enrichment (6-mer frequency, TF over GST control); in the assay with ELF3, 1.05 fold enrichment (6-mer frequency, TF over GST control); with ERF, 1.07 fold enrichment (6-mer frequency, TF over GST control); in the assay with ETV3L, 1.05 fold enrichment (6-mer frequency, TF over GST control); with SPDEF, 1.07 fold enrichment (6-mer frequency, TF over GST control); with ETV3 it was 1.03 fold enrichment (6-mer frequency, TF over GST control). Also, the binding signal in the assay with ETV6 was 1.06 fold enrichment (6-mer frequency, TF over GST control).
